Assay results published in PubChem BioAssay (Tox21).
Where “and” joins values, the source holds several entries; their conditions need not be identical. Equal entries are not always repeated. Records with an inconclusive call do not appear. Entries that show only a call come without a potency. More than one record can exist for a structure, and the calls need not agree. Calls of active or inactive are those of the source. Unless noted, calls come from the whole dose curve.

What was measured:
[1] = Nuclear factor erythroid 2-related factor 2/antioxidant responsive element (Nrf2/ARE) small molecule agonists: qHTS cell viability counter screen in human keratinocytes (AID 1919968; active = well fitted curve in the direction sought with a large enough effect in the repeat runs; an effect the other way counts as inactive or inconclusive; note: nearly all actives have a fitted effect of over 55% in size; note: potency is the fitted concentration of half-maximal effect)
Outline: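 Seed 1,500 KeratinoSens cells per well, then incubate 5 h at 37 C/5% CO2. Add compounds in DMSO and incubate 23 h. Add CellTiter-Fluor, wait 1 h and read fluorescence.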

[2] = Nuclear factor erythroid 2-related factor 2/antioxidant responsive element (Nrf2/ARE) small molecule agonists: luciferase reporter gene qHTS assay in human keratinocytes (AID 1919969); note: nearly all actives have a fitted effect of over 35% in size; note: potency is the fitted concentration of half-maximal effect
[3] = target: Gonadotropin-releasing hormone receptor (Homo sapiens) (UniProt P30968); assay: Human gonadotropin-releasing hormone receptor (GnRHR) small molecule agonists, calcium flux assay in GnRHR-HEK293 cells (AID 1920063); note: nearly all actives have a fitted effect of over 35% in size
Outline: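 Cells: HEK293 stably expressing human GnRHR. Steps: overnight (18 h) culture, 1 h calcium dye loading at 37 C, compound addition, kinetic fluorescence read at 480/540 nm. Each compound tested at 15 concentrations in triplicate.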

[4] = target: KiSS-1 receptor (Homo sapiens) (UniProt Q969F8); assay: Human kisspeptin (KISS1R) small molecule agonists, calcium flux assay in KISS1R-HEK293 cells (AID 1920064; active = well fitted curve in the direction sought with a large enough effect in the repeat runs; an effect the other way counts as inactive or inconclusive)
Outline: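 Cells plated and incubated 18 h; dye added, 1 h at 37 C; compounds in DMSO pinned in; signal read at 480/540 nm every second for 3 min. Each compound tested at 15 concentrations in triplicate.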

[5] = G protein-coupled receptor (GPCR) small molecule agonists, calcium flux assay: HEK293 wild type cell line counter screen (AID 1920065)
Outline: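 Counter-screen of the Tox21 10K library for non-specific calcium release: dye-loaded cells received compounds in DMSO and were monitored by kinetic fluorescence (480/540 nm, 3 min). Fifteen concentrations, run in triplicate.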

[6] = p53 small molecule agonists, cell-based qHTS assay with human liver microsomes: qHTS cell viability counter screen (AID 1963579); note: nearly all actives have a fitted effect of over 45% in size; note: potency is the fitted concentration of half-maximal effect
Outline: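 Viability of p53RE-bla cells is measured as CellTiter-Glo luminescence following a 16 h, 37 C incubation with compound, liver microsomes from human donors and NADPH.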

[7] = p53 small molecule agonists, cell-based qHTS assay with rat liver microsomes: qHTS cell viability counter screen (AID 1963580); note: nearly all actives have a fitted effect of over 45% in size; note: potency is the fitted concentration of half-maximal effect
Outline: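 p53RE-bla HCT-116 cells were exposed 16 h at 37 C to compounds with rat liver microsomes (0.5 mg/mL) and NADPH (0.5 mg/mL). Viability was measured in the same wells as ATP content by CellTiter-Glo luminescence.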

[8] = p53 small molecule agonists, cell-based qHTS assay: qHTS cell viability counter screen (AID 1963581); note: nearly all actives have a fitted effect of over 45% in size; note: potency is the fitted concentration of half-maximal effect
Outline: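 Cells: HCT-116 with p53 response element-driven beta-lactamase. Treatment: 16 h, 37 C, compounds in DMSO. Read: CellTiter-Glo luminescence after 30 min RT.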

[9] = p53 small molecule agonists, cell-based qHTS assay (AID 1963582; active = well fitted activation curve with a large enough effect in the signal ratio in the repeat runs, not every such curve was filed as active; the % refers to the signal ratio)
Outline: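 Quantitative HTS in p53RE-bla cells: after a 5 h settling period, compounds delivered in DMSO were left on cells for 16 h at 37 C, and reporter induction was measured as fluorescence following 2 h substrate loading.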

[10] = target: 5-hydroxytryptamine receptor 2A (Homo sapiens) (UniProt P28223); assay: 5-hydroxytryptamine receptor 2A (HTR2A) small molecule antagonists, cell-based qHTS assay (AID 1963586); note: nearly all actives have a fitted effect of over 45% in size
Outline: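 Antagonist-mode intracellular calcium assay: DOI (4 nM) added after 5 min compound pre-incubation at room temperature to dye-loaded HTR2A-CHO cells. Fluorescence followed for 3 min, sampled every second.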

[11] = target: Muscarinic acetylcholine receptor M1 (Homo sapiens) (UniProt P11229); assay: Cholinergic receptor muscarinic 1 (CHRM1) small molecule antagonists, cell-based qHTS assay (AID 1963588); note: nearly all actives have a fitted effect of over 40% in size
Outline: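 CHRM1-CHO calcium-flux assay, antagonist mode. Cells were seeded 18 h, dye-loaded 1 h at 37 C and given compound for 5 min at RT, then acetylcholine was added at 50nM. FDSS fluorescence was read 3 min; 15 concentrations, three runs.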

[12] = target: Muscarinic acetylcholine receptor M1 (Homo sapiens) (UniProt P11229); assay: Cholinergic receptor muscarinic 1 (CHRM1) small molecule agonists, cell-based qHTS assay (AID 1963589); note: nearly all actives have a fitted effect of over 35% in size
Outline: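 Agonist-mode qHTS in CHO cells stably carrying human muscarinic M1. Intracellular calcium is tracked by fluorescence every second after compound transfer; each compound runs at 15 concentrations in three independent runs.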

[13] = cAMP Responsive Elements (CRE) small molecule agonists, cell-based qHTS assay (AID 1963590)
Outline: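 Agonist mode qHTS in CRE-bla HEK 293T cells: compounds dosed from DMSO for 3 h at 37 C/5% CO2, followed by LiveBLAzer B/G FRET substrate for 2 h at room temperature.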

[14] = cAMP Responsive Elements (CRE) small molecule antagonists, cell-based qHTS assay (AID 1963591; active = well fitted inhibition curve with a large enough effect in the signal ratio in the repeat runs, not every such curve was filed as active; the % refers to the signal ratio; note: potency is the fitted concentration of half-maximal effect)
Outline: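 Antagonist mode: test compounds are co-incubated with the adenylyl cyclase activator NKH477 (0.25 uM final) on CRE-bla HEK293T cells for 3 h at 37 °C, followed by LiveBLAzer substrate loading.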

[15] = target: Beta-2 adrenergic receptor (Homo sapiens) (UniProt P07550); assay: Adrenergic beta2 receptor (ADRB2) small molecule antagonists, cell-based qHTS assay (AID 1963592); note: series mostly up to about 92 µM; nearly all actives have a fitted effect of over 50% in size
Outline: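 Cells (CHO, stable ADRB2 overexpression) incubated 18-20hr at 37C; compounds added from DMSO; agonist mix (1nM isoproterenol, 100uM IBMX, 25uM Ro-20-1724) added; 0.5hr RT; d2-cAMP and anti-cAMP-cryptate added; 1hr RT; 665/615 nm read.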

[16] = target: Beta-2 adrenergic receptor (Homo sapiens) (UniProt P07550); assay: Adrenergic beta2 receptor (ADRB2) small molecule agonists, cell-based qHTS assay (AID 1963593);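 note: CHO cells stably overexpressing human ADRB2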
Outline: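 CHO cells stably over-expressing ADRB2 were plated overnight at 37C, then dosed with compounds plus a stimulation mix containing 100uM IBMX and 25uM Ro-20-1724 for 0.5hr at room temperature. cAMP was measured by HTRF competition, 1hr.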

[17] = target: D(2) dopamine receptor (Homo sapiens) (UniProt P14416); assay: Dopamine D2 receptor (DRD2) small molecule agonists, cell-based qHTS assay (AID 1963594); note: nearly all actives have a fitted effect of over 35% in size
Outline: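 HEK293 cells stably expressing human DRD2, pre-treated with PDE inhibitor Ro20-1724 (0.1 mM final) and compound 10 min at room temperature, then stimulated with NKH477 (200nM […]) for 30 min. cAMP read by HTRF (665/620 nm).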

[18] = target: D(2) dopamine receptor (Homo sapiens) (UniProt P14416); assay: Dopamine D2 receptor (DRD2) small molecule antagonists, cell-based qHTS assay (AID 1963595; active = well fitted inhibition curve with a large enough effect in the signal ratio in the repeat runs, with a control signal flat; the % refers to the signal ratio)
Outline: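 HTRF cAMP read-out at 665 and 620 nm emission (340 nm excitation). Antagonist mode: compounds were tested against 12 nM quinpirole in DRD2-HEK293 cells, with 200 nM NKH477 raising cAMP and 0.1 mM Ro20-1724 blocking its breakdown.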

[19] = target: 5-hydroxytryptamine receptor 2A (Homo sapiens) (UniProt P28223); assay: 5-hydroxytryptamine receptor 2A (HTR2A) small molecule agonists, cell-based qHTS assay (AID 1963587); note: nearly all actives have a fitted effect of over 30% in size
Outline: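 CHO cells stably expressing human HTR2A, plated 18 h, loaded with calcium dye 1 h at 37 C. Agonist mode: compounds added and intracellular calcium fluorescence recorded kinetically for 2 min at 1 sec intervals.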

[20] = p53 small molecule agonists, cell-based qHTS assay with rat liver microsomes (AID 1963578)
Outline: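 Quantitative HTS of the Tox21 10K library: p53RE-bla cells, rat liver microsomes plus NADPH at 0.5 mg/mL final each, 16 h at 37 C, beta-lactamase fluorescence detection.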

Chain of D(2) dopamine receptor (Homo sapiens) (P14416 whole entry, looked up): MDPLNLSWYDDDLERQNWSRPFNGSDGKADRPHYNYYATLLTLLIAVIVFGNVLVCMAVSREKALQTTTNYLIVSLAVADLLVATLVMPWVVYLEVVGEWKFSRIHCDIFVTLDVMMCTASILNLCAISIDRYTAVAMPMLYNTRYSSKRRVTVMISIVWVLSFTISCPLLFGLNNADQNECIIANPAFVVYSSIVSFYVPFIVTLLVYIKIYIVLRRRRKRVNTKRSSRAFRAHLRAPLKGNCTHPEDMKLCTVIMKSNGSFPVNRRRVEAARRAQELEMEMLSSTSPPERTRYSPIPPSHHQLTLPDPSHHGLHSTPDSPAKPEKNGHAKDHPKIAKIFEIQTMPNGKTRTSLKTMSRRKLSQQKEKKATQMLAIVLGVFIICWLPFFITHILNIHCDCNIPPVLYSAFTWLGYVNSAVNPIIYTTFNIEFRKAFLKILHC
Chain of Beta-2 adrenergic receptor (Homo sapiens) (P07550 whole entry, looked up): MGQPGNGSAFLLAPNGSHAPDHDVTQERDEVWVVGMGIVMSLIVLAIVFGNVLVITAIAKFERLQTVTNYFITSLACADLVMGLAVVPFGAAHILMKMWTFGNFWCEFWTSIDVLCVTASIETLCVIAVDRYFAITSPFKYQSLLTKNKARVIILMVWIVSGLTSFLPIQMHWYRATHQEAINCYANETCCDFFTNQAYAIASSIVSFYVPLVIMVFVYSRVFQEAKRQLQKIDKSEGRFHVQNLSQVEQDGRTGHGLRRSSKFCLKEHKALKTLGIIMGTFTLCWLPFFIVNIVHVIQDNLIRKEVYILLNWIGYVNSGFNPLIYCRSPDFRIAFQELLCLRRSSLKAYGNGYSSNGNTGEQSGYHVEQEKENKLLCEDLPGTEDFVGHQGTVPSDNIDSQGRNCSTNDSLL
Chain of 5-hydroxytryptamine receptor 2A (Homo sapiens) (P28223 whole entry, looked up): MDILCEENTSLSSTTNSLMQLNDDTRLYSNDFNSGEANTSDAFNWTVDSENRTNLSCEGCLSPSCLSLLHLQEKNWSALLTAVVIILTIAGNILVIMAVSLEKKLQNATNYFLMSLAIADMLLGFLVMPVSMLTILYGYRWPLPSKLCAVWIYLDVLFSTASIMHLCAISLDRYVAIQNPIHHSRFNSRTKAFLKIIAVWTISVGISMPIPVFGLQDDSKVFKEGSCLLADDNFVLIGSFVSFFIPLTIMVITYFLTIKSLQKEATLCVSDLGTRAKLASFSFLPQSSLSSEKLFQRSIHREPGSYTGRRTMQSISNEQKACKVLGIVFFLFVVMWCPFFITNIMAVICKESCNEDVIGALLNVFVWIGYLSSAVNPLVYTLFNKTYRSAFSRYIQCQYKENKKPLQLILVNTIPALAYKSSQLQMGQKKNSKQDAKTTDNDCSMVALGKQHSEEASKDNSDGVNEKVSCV
Chain of KiSS-1 receptor (Homo sapiens) (Q969F8 whole entry, looked up): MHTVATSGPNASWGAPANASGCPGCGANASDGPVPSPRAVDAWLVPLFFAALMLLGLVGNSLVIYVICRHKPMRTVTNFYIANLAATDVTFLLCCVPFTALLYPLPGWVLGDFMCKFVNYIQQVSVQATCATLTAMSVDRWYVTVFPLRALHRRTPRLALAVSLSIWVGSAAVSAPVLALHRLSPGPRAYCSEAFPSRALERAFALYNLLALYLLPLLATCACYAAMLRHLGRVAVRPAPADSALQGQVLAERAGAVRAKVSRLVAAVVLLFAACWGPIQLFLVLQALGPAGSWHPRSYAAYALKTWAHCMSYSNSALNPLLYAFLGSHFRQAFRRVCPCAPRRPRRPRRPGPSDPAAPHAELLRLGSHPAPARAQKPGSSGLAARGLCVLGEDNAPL
Chain of Muscarinic acetylcholine receptor M1 (Homo sapiens) (P11229 whole entry, looked up): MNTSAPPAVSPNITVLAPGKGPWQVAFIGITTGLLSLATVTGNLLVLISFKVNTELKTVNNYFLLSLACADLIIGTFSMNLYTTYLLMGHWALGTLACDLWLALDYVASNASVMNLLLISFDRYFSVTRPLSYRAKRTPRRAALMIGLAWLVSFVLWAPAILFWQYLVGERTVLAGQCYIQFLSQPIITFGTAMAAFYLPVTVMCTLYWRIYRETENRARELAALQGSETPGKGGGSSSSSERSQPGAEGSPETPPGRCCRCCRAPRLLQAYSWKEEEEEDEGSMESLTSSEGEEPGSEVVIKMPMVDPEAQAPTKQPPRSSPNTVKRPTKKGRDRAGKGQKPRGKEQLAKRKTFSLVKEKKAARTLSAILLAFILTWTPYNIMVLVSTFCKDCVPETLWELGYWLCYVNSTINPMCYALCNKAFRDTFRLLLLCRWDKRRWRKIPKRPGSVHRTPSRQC
Chain of Gonadotropin-releasing hormone receptor (Homo sapiens) (P30968 whole entry, looked up): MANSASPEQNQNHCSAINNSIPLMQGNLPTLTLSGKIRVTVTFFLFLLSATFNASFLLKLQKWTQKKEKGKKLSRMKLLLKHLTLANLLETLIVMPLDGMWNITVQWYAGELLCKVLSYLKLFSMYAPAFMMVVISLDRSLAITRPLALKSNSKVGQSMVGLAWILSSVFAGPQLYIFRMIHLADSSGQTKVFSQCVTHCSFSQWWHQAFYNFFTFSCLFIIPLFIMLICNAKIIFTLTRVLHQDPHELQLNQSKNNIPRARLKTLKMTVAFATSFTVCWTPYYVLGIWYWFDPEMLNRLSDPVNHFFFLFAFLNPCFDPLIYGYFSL

Structure (SMILES) | Potency [1] | Potency [2] | Potency [3] | Potency [4] | Potency [5] | Potency [6] | Potency [7] | Potency [8] | Potency [9] | Potency [10] | Potency [11] | Potency [12] | Potency [13] | Potency [14] | Potency [15] | Potency [16] | Potency [17] | Potency [18] | Potency [19] | Potency [20]
CNC(=O)O/N=C(\SC)C(=O)N(C)C | inactive | inactive | inactive | inactive | inactive | inactive | inactive | inactive | inactive | inactive | inactive | inactive | inactive | inactive | inactive | inactive | inactive | inactive | – | –
CC(=O)C=C(C)C | inactive | inactive | inactive | inactive | inactive | inactive | inactive | inactive | – | inactive | inactive | inactive | inactive | inactive | inactive | inactive | inactive | inactive | inactive | –
[P]#[In] | inactive | inactive | inactive | inactive | inactive | inactive | – | inactive | inactive | inactive | inactive | inactive | inactive | inactive | inactive | inactive | – | inactive | inactive | inactive
CN(C)C(=O)Cl | inactive | inactive | inactive | inactive | inactive | inactive | inactive | 45.7 µM (active) and inactive | – | inactive | inactive | inactive | inactive | inactive | inactive | inactive | inactive | inactive | inactive | –
Clc1ccc(COC(Cn2ccnc2)c2ccc(Cl)cc2Cl)cc1 (stereo unspecified) | 45.3 µM (active) and 27.2 µM (active) and 13.3 µM (active) | 22.7 µM (active) and 13.3 µM (active) | inactive | inactive | inactive | 38 µM (active) and inactive | inactive | – | – | – | – | – | inactive | 50.8 µM (active) | inactive | – | inactive | – | – | inactive
CCCCCCC#N | inactive | inactive | inactive | inactive | inactive | inactive | – | inactive | inactive | inactive | inactive | inactive | inactive | inactive | – | – | inactive | inactive | inactive | inactive
CCCC[N+]1(C)CCCCC1 | inactive | inactive | inactive | inactive | inactive | inactive | inactive | inactive | – | inactive | inactive | inactive | inactive | inactive | inactive | inactive | – | – | inactive | –
CCNc1nc(NCC)nc(SC)n1 | inactive | inactive | inactive | inactive | inactive | inactive | inactive | – | inactive | inactive | – | inactive | inactive | inactive | inactive | inactive | inactive | inactive | inactive | inactive
CC(=O)/C=C/c1ccccc1 | inactive | 60 µM (active) and inactive | inactive | inactive | inactive | inactive | inactive | inactive | – | inactive | inactive | inactive | inactive | inactive | inactive | inactive | inactive | inactive | inactive | –
CNC(=O)Oc1cccc2ccccc12 | inactive | inactive | inactive | inactive | inactive | inactive | inactive | inactive | inactive | inactive | inactive | inactive | inactive | inactive | inactive | inactive | inactive | inactive | inactive | –
O=C1C(Cl)=C(Cl)C(=O)C(Cl)=C1Cl | 27.2 µM (active) and 27.3 µM (active) | 4.84 µM (active) and 9.69 µM (active) | inactive | inactive | inactive | 40.8 µM (active) | inactive and 40.8 µM (active) | inactive | – | inactive | inactive | inactive | inactive | inactive | – | – | – | – | inactive | –
N#CC1(N=NC2(C#N)CCCCC2)CCCCC1 | inactive | inactive | inactive | inactive | inactive | inactive | – | inactive | inactive | inactive | inactive | inactive | inactive | inactive | inactive | inactive | inactive | – | inactive | inactive
CC(C)OC(=O)Nc1ccccc1 | inactive | inactive | inactive | inactive | inactive | inactive | inactive | – | inactive | inactive | inactive | inactive | inactive | inactive | inactive | – | inactive | inactive | inactive | inactive
CCOP(=O)(OCC)SCCSCC | inactive | inactive and 68.6 µM (active) | inactive | inactive | inactive | inactive | inactive | inactive | inactive | inactive | inactive | inactive | inactive | inactive | inactive | inactive | inactive | inactive | – | –
CCOP(=S)(OCC)SCn1c(=O)oc2cc(Cl)ccc21 | inactive | 32.9 µM (active) and 61.1 µM (active) | inactive | inactive | inactive | inactive | inactive | inactive | inactive | inactive | inactive | inactive | – | – | inactive | – | inactive | inactive | inactive | –
